This passage reports Potency results from PubChem BioAssay (NCATS).

Common to all, as to test: qHTS profiling for inhibitors of Plasmodium falciparum proliferation (AID 504749); also: nearly all actives have a fitted effect of over 60% in size
What all share (details): P. falciparum in erythrocytes, SYBR Green DNA, 72 h; series mostly up to 28.7 µM
For orientation: qHTS replaces the single test concentration by a dilution series.

One assay deals with AA1029. The method in brief:
(§1)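 P. falciparum-infected erythrocytes (0.3% parasitemia, 2.5% hematocrit) incubated with compound 72 h at 37 C, 5% CO2. Parasite DNA detected by SYBR Green after lysis, overnight at room temperature; normalised to 0.29 uM artemisinin and DMSO.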

For a further assay, the system named is ATS95. The method in brief: as §1
In a further assay the test system is C2A. The method in brief:
as §1

The next assay concerns CP211. The method in brief:
as §1

The subject of a further assay is CP215. The method in brief: as §1
The next assay concerns CP217. The method in brief: as §1
In another assay the test system is CP250. Summed up: as §1
The next assay relates to CP252. The method in brief:
as §1

The next assay concerns CP256. The method in brief: as §1
A further assay has as its system CP260. Summed up:
as §1

The next assay deals with CP262. Summed up:
as §1

For another assay, the system named is CP265. The method in brief:
as §1

A further assay concerns CP291. Summed up:
as §1

For a further assay, the system named is CP315. Summed up: as §1
The test system of another assay is Dd2. The method in brief: as §1
The test system of the next assay is FAB9. The method in brief: as §1
The subject of a further assay is ICS. Summed up: as §1
A further assay concerns N140. The method in brief: as §1
The subject of a further assay is SC27B. The method in brief: as §1
The test system of another assay is TAB165. Summed up:
as §1

Results filed as inconclusive are left out. Calls of active or inactive are those of the source. Calls follow the shape of the dose curve; as a rule, active = well fitted inhibition curve with a large enough effect; inconclusive = small, poorly fitted or top-dose-only effect; inactive = flat fitted curve, though single readings scatter.
Potency is read from the fitted curve at half-maximal effect.

For `NCCCCC(N)C(=O)O` (stereo not given), the Potency result with AA1029, in the assay on ATS95, with C2A, with CP211, in the assay on CP215 and in the assay with CP217 was “inactive” each time. Further, the Potency entry in the assay with CP250, with CP252, in the assay with CP256, in the assay with CP260, in the assay on CP262 and in the assay on CP265 was “inactive” throughout. In addition, the Potency result in the assay on CP291, with CP315, with Dd2, in the assay on FAB9, in the assay with ICS and with N140 was “inactive” each time. The Potency result in the assay with SC27B and in the assay with TAB165 was “inactive” each time.
With `CC(=O)OCC(=O)[C@@]1(O)CCC2C3C[C@H](C)C4=CC(=O)C=CC4(C)C3C(O)CC21C` (stereo not given in full), the Potency result in the assay on AA1029, with ATS95, in the assay with C2A, in the assay on CP211, in the assay on CP215 and with CP217 was “inactive” each time. For the same molecule, the Potency entry with CP250, in the assay on CP252, in the assay with CP256, in the assay on CP260, in the assay with CP262 and in the assay on CP265 was “inactive” throughout. The Potency result in the assay on CP291, with CP315, with Dd2, in the assay on FAB9, in the assay on ICS and with N140 was “inactive” each time. The Potency entry in the assay with SC27B and in the assay with TAB165 was “inactive” each time.
Regarding `NC(=O)OC[C@@H]1[C@H](NC(=O)/C(=N/OCC(=O)O)c2csc(N)n2)C(=O)N1S(=O)(=O)O`, the Potency entry in the assay on AA1029, with ATS95, in the assay with C2A, in the assay on CP211, in the assay with CP215 and with CP217 was “inactive” each time. Further, the Potency entry in the assay on CP250, in the assay with CP252, with CP256, in the assay with CP260, in the assay on CP262 and in the assay with CP265 was “inactive” each time. For the same molecule, the Potency entry with CP291, in the assay on CP315, with Dd2, in the assay on ICS, in the assay with N140 and with SC27B was “inactive” in each case. In the assay with TAB165, the Potency entry was “inactive”. The Potency with FAB9 is 100 nM (active).
As for `CN(C)CC/C=C1\c2ccccc2COc2ccc(CC(=O)O)cc21`, the Potency result in the assay on AA1029, in the assay with ATS95, in the assay with C2A, in the assay with CP211, in the assay with CP215 and in the assay with CP217 was “inactive” in each case. In addition, the Potency result in the assay on CP250, in the assay with CP252, in the assay with CP256, with CP260, in the assay with CP262 and in the assay with CP265 was “inactive” in each case. Moreover, the Potency result with CP291, in the assay on CP315, in the assay on Dd2, with FAB9, in the assay with ICS and with N140 was “inactive” throughout. The Potency result with SC27B and with TAB165 was “inactive” throughout.
Regarding `C[C@H]1OC(OC2C(O)[C@@H](O)C(OC3C(O)[C@@H](O)C(O)O[C@@H]3CO)O[C@@H]2CO)[C@H](O)C(O)C1N[C@H]1C=C(CO)[C@@H](O)[C@H](O)C1O` (stereo not given in full), the Potency result with AA1029, with ATS95, with C2A, with CP211, in the assay on CP215 and with CP217 was “inactive” each time. Further, the Potency result in the assay with CP250, in the assay on CP252, in the assay with CP256, in the assay on CP260, with CP262 and with CP265 was “inactive” in each case. Further, the Potency entry in the assay on CP291, in the assay on CP315, in the assay on Dd2, in the assay with FAB9, with ICS and in the assay with N140 was “inactive” each time. Besides, the Potency entry in the assay with SC27B and in the assay with TAB165 was “inactive” throughout.
Turning to `COC1CC2CCC(C)[C@](O)(O2)C(=O)C(=O)N2CCCCC2C(=O)OC(C(C)CC2CCC(O)C(OC)C2)CC(=O)C(C)/C=C(/C)C(O)C(OC)C(=O)C(C)CC(C)C=CC=C/C=C\1C` (stereo not given in full), the Potency was 2240 nM (active) in the assay on AA1029; 3550 nM (active) in the assay on ATS95; 4470 nM (active) in the assay on C2A; 4260 nM (active) in the assay with CP211; 1510 nM (active) in the assay with CP215; 3550 nM (active) in the assay on CP217. Besides, the Potency with CP250 is 3160 nM (active); with CP252 it was 2510 nM (active); in the assay on CP256, 3160 nM (active); with CP260 it was 2510 nM (active); with CP265 it was 2820 nM (active); in the assay on CP291, 4780 nM (active). Besides, the Potency with CP315 is 4260 nM (active); in the assay on Dd2, 1580 nM (active); in the assay on FAB9 it was 8910 nM (active); in the assay with ICS it was 891 nM (active); with N140, 1260 nM (active); in the assay with SC27B, 2000 nM (active). In addition, the Potency with TAB165 is 1120 nM (active). Besides, the Potency result in the assay on CP262 was “inactive”.
Take `CC(=O)N[C@H]1[C@H](O[C@@H]2c3ccc(c(Cl)c3)Oc3cc4cc(c3O[C@@H]3O[C@H](CO)[C@@H](O)[C@H](O)C3C)Oc3ccc(cc3Cl)C[C@H]3NC(=O)[C@@H](N)c5ccc(O)c(c5)Oc5cc(O)cc(c5)[C@H](NC3=O)C(=O)N[C@H]4C(=O)N[C@H]3C(=O)N[C@@H]2C(=O)N[C@@H](C(=O)O)c2cc(O)cc(O[C@H]4O[C@H](CO)[C@@H](O)C(O)[C@@H]4O)c2-c2cc3ccc2O)O[C@H](CO)[C@@H](O)[C@@H]1O` (stereo not given in full): the Potency entry with AA1029, in the assay with ATS95, with C2A, in the assay with CP211, in the assay with CP215 and in the assay with CP217 was “inactive” each time. In addition, the Potency result in the assay with CP250, with CP252, with CP256, with CP260, with CP262 and in the assay with CP265 was “inactive” throughout. For the same molecule, the Potency entry in the assay on CP291, in the assay on CP315, in the assay on Dd2, in the assay on FAB9, in the assay with ICS and in the assay with N140 was “inactive” in each case. In addition, the Potency entry with SC27B and in the assay on TAB165 was “inactive” each time.
Take `CN[C@H](C)CCC=C(C)C`: the Potency with AA1029 is 199 nM (active); in the assay on ATS95 it was 355 nM (active); in the assay with C2A, 631 nM (active); in the assay on CP211, 953 nM (active); with CP215, 601 nM (active); with CP217, 355 nM (active). The Potency in the assay on CP250 is 631 nM (active); in the assay on CP252, 355 nM (active); with CP256 it was 631 nM (active); in the assay on CP260, 224 nM (active); in the assay with CP262 it was 1070 nM (active); in the assay with CP265 it was 398 nM (active). The Potency in the assay on CP291 was 953 nM (active); in the assay with CP315 it was 849 nM (active); in the assay on Dd2, 79.4 nM (active); in the assay on FAB9, 1410 nM (active); in the assay on ICS it was 44.7 nM (active); with N140, 112 nM (active). The Potency in the assay on SC27B was 355 nM (active); in the assay on TAB165 it was 251 nM (active).
